High-throughput results as filed in PubChem BioAssay.
ssDAF12 agonist: S. stercoralis DAF-12 nuclear receptor activators, primary screen, cell-based, luminescence, HEK293, GRIP1 co-expression, lit1-tk-luc; actives 1% (n = 370,000); activation, % at 6.8 µM; HEK293 ssDAF-12/GRIP1 lit1-tk-luc reporter; % of 3 µM dafachronic acid response;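 active = activation above the mean over all tested compounds plus 3 SD, cut at about 0.9% in these data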
DAX1 inh-1: DAX1 (NR0B1) inhibitors, primary screen, cell-based, HEK293, Gal4-DAX1, luciferase luminescence | Nuclear receptor subfamily 0 group B member 1 (Homo sapiens), P51843 | HEK293 Gal4-DAX1 luciferase reporter | inhibition, % at 6.75 µM | actives 0.99% (n = 340,000);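 active = inhibition above the mean over all tested compounds plus 3 SD, cut at about 4.2% in these data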;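 also: inhibition shows as a rise in luminescence from relieved DAX1 repression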
hcDAF12 agonist: H. contortus DAF-12 nuclear receptor activators, primary screen, cell-based, luminescence, HEK293, lit1-tk-luc reporter | actives 1.4% (n = 370,000) | HEK293 hcDAF-12 lit1-tk-luc reporter; 0% DMSO, 100% Δ7-dafachronic acid | activation, % at 6.8 µM;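 active = activation above the mean of all tested compounds plus 3 SD, cut at about 5.5% in these data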
hgDAF-12 ag: H. glycines DAF-12 receptor agonists, primary screen, cell-based, luminescence, HEK293, GAL4 fusion, UAS-luciferase | Nuclear hormone receptor DAF-12 (Heterodera glycines), GAL4 fusion | HEK293 GAL4-hgDAF12 UAS-luciferase reporter, agonist luminescence; normalized to butyrate control | activation, % at 6.8 µM | actives 1.8% (n = 370,000) | AID 687014, 2013;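 active = activation above a cutoff set at the mean of all screened compounds plus 3 SD, cut at about 10% in these data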
AHR act: AHR activators, primary screen, cell-based, luminescence, luciferase reporter, human; AHR-responsive luciferase reporter cells; Aryl hydrocarbon receptor (Homo sapiens), P35869; actives 2.5% (n = 320,000); activation, % at 5 µM; in the data active = activation above about 47%
DAX1 inh-2: DAX1 (NR0B1) inhibitors on StAR promoter, primary screen, cell-based, luminescence, SF-1 (NR5A1), full-length DAX-1 | inhibition, % at 6.8 µM | actives 1.1% (n = 370,000) | HEK293T StAR-luciferase reporter, SF-1/DAX-1 repression relief;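 active = inhibition above the mean over all tested compounds plus 3 SD, cut at about 3.6% in these data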;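 also: higher inhibition means more luminescence from relief of DAX-1 repression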
AHR act cf: AHR activators, confirmation, cell-based, luminescence, luciferase reporter, human; AID 2845, 2010; shares compounds with AHR act; human cells, AHR-responsive luciferase reporter; activation, % at 9 µM; actives 87% (n = 2,300); in the data active = activation above about 49%;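 also: HepG2 hepatoma cells carrying a DRE-driven firefly luciferase reporter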
PXR act counter: human PXR activators, counter-screen for AHR activator project, cell-based, luciferase luminescence; shares compounds with AHR act; cell-based PXR reporter; activation, % at 11.6 µM; actives 88% (n = 2,300); in the data active = activation above about 11%;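 also: human hepatoma DPX-2 cells expressing full-length human PXR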
Hits are given with their value; . = inactive; / = not tested or not shown. Sampled rows, rich in hits. Any-hit rate of the full collection: about 5.7%.

SMILES | ssDAF12 agonist | DAX1 inh-1 | hcDAF12 agonist | hgDAF-12 ag | AHR act | DAX1 inh-2 | AHR act cf | PXR act counter
CN(c1ccc(C(=O)Nc2ccc3c(c2)OCCO3)cc1)S(C)(=O)=O | . | . | . | . | . | . | / | /
CCOC(=O)C1=NN(c2ccccc2)C2=NC(C)=C(C(=O)OC)C(c3cccs3)N12 (centres undefined) | . | . | . | . | . | . | / | /
COc1cccc(Cn2nnc(C(=O)Nc3cc(C)ccc3OC)c2N)c1 | / | . | / | / | 128 | / | . | 26
O=C(O)CN1C(=O)/C(=C\c2ccccc2OCc2ccc(Cl)cc2Cl)SC1=S | . | . | . | . | 82 | . | 59 | 29
Cc1cc(C)nc(N/N=C/c2cccc3ccccc23)n1 | . | . | . | . | 89 | . | . | 34
COc1ccccc1C(=O)NC(=Nc1nc2ccccc2o1)NC(=O)c1ccccc1OC | . | . | 5.9 | . | 107 | . | 133 | 45
CCCn1c(-c2cccs2)nc2nc3ccccc3nc21 | . | . | . | . | 100 | . | 147 | 37
CN(C)/C=N/c1nc(-c2ccc3c(c2)OCO3)cs1 | . | . | . | 11 | 81 | . | 69 | 28
O=C(NCCCc1ccccc1)c1cccs1 | . | . | . | . | . | . | / | /
Cc1cccc(NN=C2c3ccccc3-c3ccccc32)c1 | . | . | . | . | 87.7 | . | 115.4 | 21.6
CN(C)c1ccc(Nc2nc(N)c([N+](=O)[O-])c(N3CCOCC3)n2)cc1 | . | . | . | . | 82 | . | 68 | 39
COc1ccccc1C(=O)NNC(=O)c1ccc(O)cc1 | . | . | . | . | / | . | / | /
COC(=O)C(CCSC)NC(=O)Cn1ncc2c(=O)oc3ccc(C)cc3c21 (centres undefined) | . | . | . | . | . | . | / | /
CC(=O)c1ccc2c(c1)N(Cc1ccc3ccccc3c1)C(=O)C(C)S2 (centres undefined) | . | / | . | . | / | . | / | /
CC(C)c1ccc(NC(=S)Nc2cccc3ccccc23)cc1 | . | . | . | . | 90 | . | 90 | 81
Nc1c(C(=O)Nc2ccc3c(c2)OCCO3)nnn1CCc1ccccc1 | . | . | . | . | . | . | / | /
O=C(NNC(=O)c1sccc1-n1cccc1)Nc1ccccc1 | . | . | . | . | 92.2 | . | 126.5 | 60.9
COc1cccc(C(c2nnnn2-c2c(C)cccc2C)N2CCN(C/C=C/c3ccccc3)CC2)c1OC (centres undefined) | . | / | . | . | / | . | / | /
COc1cccc(-c2ccc(NC(=O)C3CCCN(Cc4ccccn4)C3)cc2)c1 (centres undefined) | . | . | . | . | / | . | / | /
Cc1ccc(C2CCN(C(=O)Nc3ccccc3)C2)cc1 (centres undefined) | . | . | . | . | . | . | / | /
COc1ccc(NS(=O)(=O)c2cccs2)c(OC)c1 | . | . | . | . | . | . | / | /
CC1=C(C(=O)Nc2ccc(Br)cc2)C(c2ccco2)NC(=O)N1 (centres undefined) | . | . | . | . | 107.1 | . | . | .
COC(=O)c1ccc2c(=O)n(CC3CCCO3)c(SCC(=O)Nc3ccccc3OC)nc2c1 (centres undefined) | . | . | . | . | . | . | / | /
O=C(Nc1ccc(Cl)c(S(=O)(=O)N2CCOCC2)c1)c1ccc2c(c1)OCCO2 | . | . | . | . | . | . | / | /
Fc1ccccc1CSc1nc2ncc(Br)cc2[nH]1 | . | . | . | . | 104.5 | . | 70.6 | 99.8
Cn1nc(C(F)(F)F)c(C(=O)Nc2ccc(Cl)cc2)c1Cl | . | . | . | . | . | . | / | /
